According to the supplement of paper PMC6089552:
Out of some 3,200 compounds screened, about 300 (9.4%) showed activity. Shown is part of a subset that was picked to be rich in actives.

System: A673/TR/shEF
Experiment: cell viability (LOESS-normalised, relative to median of negative controls) (log2 ratio); higher = more viable cells (less compound effect), active = hit call of the paper (over 3 MAD below the median)
Settings: treatment time: 72 h
Procedure, shortened: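 A673/TR/shEF Ewing sarcoma cells (1,500 per well, 384-well plates) were grown with or without doxycycline to induce EWS-FLI1 shRNA knockdown, starting 24 h before compounds. Library compounds at two or more concentrations, with DMSO controls, were added for three days. Cell viability was read by CellTiter-Glo luminescence on an Envision reader, then LOESS-corrected per plate, divided by the median of negative controls and log2-transformed. Hits were wells at least three median absolute deviations from the median of all screened wells.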

[1] = 0.103 µM, library screen: screen3, EWS-FLI1 expression: high (no doxycycline)
[2] = 0.103 µM, library screen: screen3, EWS-FLI1 expression: low (doxycycline-induced shRNA knockdown)
[3] = 0.25 µM, library screen: screen1, EWS-FLI1 expression: high (no doxycycline)
[4] = 0.25 µM, library screen: screen1, EWS-FLI1 expression: low (doxycycline-induced shRNA knockdown)
[5] = 0.25 µM, library screen: screen2, EWS-FLI1 expression: high (no doxycycline)
[6] = 0.25 µM, library screen: screen2, EWS-FLI1 expression: low (doxycycline-induced shRNA knockdown)
[7] = 0.308 µM, library screen: screen3, EWS-FLI1 expression: high (no doxycycline)
[8] = 0.308 µM, library screen: screen3, EWS-FLI1 expression: low (doxycycline-induced shRNA knockdown)
[9] = 0.926 µM, library screen: screen3, EWS-FLI1 expression: high (no doxycycline)
[10] = 0.926 µM, library screen: screen3, EWS-FLI1 expression: low (doxycycline-induced shRNA knockdown)
[11] = 2.5 µM, library screen: screen1, EWS-FLI1 expression: high (no doxycycline)
[12] = 2.5 µM, library screen: screen1, EWS-FLI1 expression: low (doxycycline-induced shRNA knockdown)
[13] = 2.5 µM, library screen: screen2, EWS-FLI1 expression: high (no doxycycline)
[14] = 2.5 µM, library screen: screen2, EWS-FLI1 expression: low (doxycycline-induced shRNA knockdown)
[15] = 2.8 µM, library screen: screen3, EWS-FLI1 expression: high (no doxycycline)
[16] = 2.8 µM, library screen: screen3, EWS-FLI1 expression: low (doxycycline-induced shRNA knockdown)
[17] = 8.3 µM, library screen: screen3, EWS-FLI1 expression: high (no doxycycline)
[18] = 8.3 µM, library screen: screen3, EWS-FLI1 expression: low (doxycycline-induced shRNA knockdown)
[19] = 25 µM, library screen: screen3, EWS-FLI1 expression: high (no doxycycline)
[20] = 25 µM, library screen: screen3, EWS-FLI1 expression: low (doxycycline-induced shRNA knockdown)

Measured: cell viability (log2)

NC(=O)c1ncn([C@@H]2O[C@H](CO)[C@@H](O)[C@H]2O)n1
inactive: [1] 0.0479 | [2] -0.00301 | [3] 0.0242 | [4] -0.0375 | [5] 0.0942 | [6] 0.138 | [7] 0.00539 | [8] 0.013 | [9] 0.012 | [10] 0.0638 | [11] 0.0898 | [12] -0.0568 | [13] 0.148 | [14] 0.053 | [15] -0.0142 | [16] -0.0276 | [17] 0.0371 | [18] 0.0291 | [19] 0.13 | [20] 0.0392

N=c1ccn2c(n1)O[C@H]1[C@H](O)[C@@H](CO)O[C@H]12
active: [3] -0.254 | [5] -0.122 | [11] -1.03 | [12] -0.19 | [13] -0.641
inactive: [4] 0.0178 | [6] 0.0732 | [14] 0.0215

Nc1ccn([C@@H]2O[C@H](CO)[C@@H](O)C2(F)F)c(=O)n1
active: [1] -1.19 | [2] -0.155 | [7] -1.43 | [8] -0.392 | [9] -1.81 | [10] -0.473 | [15] -1.98 | [16] -0.588 | [17] -2.08 | [18] -0.562 | [19] -2.16 | [20] -0.572

NC(=O)c1ncn([C@@H]2O[C@H](CO)[C@@H](O)[C@H]2O)c1O
inactive: [3] 0.115 | [4] 0.116 | [5] 0.21 | [6] 0.141 | [11] 0.0737 | [12] 0.176 | [13] 0.0545 | [14] 0.0404

Nc1ncn([C@@H]2O[C@H](CO)[C@@H](O)[C@H]2O)c(=O)n1
active: 25 µM, library screen: screen2, EWS-FLI1 expression: high (no doxycycline) -0.117
inactive: 0.025 µM, library screen: screen2, EWS-FLI1 expression: high (no doxycycline) 0.00187 | 0.025 µM, library screen: screen2, EWS-FLI1 expression: low (doxycycline-induced shRNA knockdown) 0.0749 | [3] 0.0677 | [4] 0.0883 | [5] 0.0549 | [6] 0.0892 | [11] 0.046 | [12] 0.161 | [13] 0.0659 | [14] 0.0803 | 25 µM, library screen: screen2, EWS-FLI1 expression: low (doxycycline-induced shRNA knockdown) -0.00278

Nc1ncn([C@H]2C[C@H](O)[C@@H](CO)O2)c(=O)n1
inactive: [1] -0.0304 | [2] 0.0527 | [7] -0.025 | [8] 0.0562 | [9] -0.0731 | [10] 0.022 | [15] -0.0569 | [16] 0.0493 | [17] -0.0462 | [18] 0.058 | [19] -0.117 | [20] 0.0388

Nc1ccn([C@@H]2CS[C@H](CO)O2)c(=O)n1
inactive: [1] 0.125 | [2] 0.0191 | [7] 0.0768 | [8] 0.0559 | [9] 0.0245 | [10] 0.0926 | [15] 0.132 | [16] 0.0391 | [17] 0.0536 | [18] 0.0703 | [19] 0.101 | [20] 0.0951
